SMN2 splice enh: increases expression of the SMN2 splice variant; HEK293 SMN2-luciferase splicing reporter, luminescence, 30-36 h; Potency, µM (titrated, usually from 46.1 µM), inactives show at the top dose activity change, positive = activation, most hits filed as activators; 210,000 compounds, 2.8% hits; AID 1458; note: % of control where 0% means no effect; nearly all actives have a fitted effect of over 55% in size
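HEK293 cells carry an SMN2 minigene-luciferase reporter in which exon 7 inclusion puts luciferase in frame. Cells were seeded at 2000 cells/well, attached for 10-12 hours, then exposed to compounds for 30-36 hours at 37C before ONE-Glo luminescence.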
NPC1 prom act: NPC1 promoter activation; Huh7 NPC1 promoter luciferase reporter, 24 h; Potency, µM (highest dose often 9.22 µM), without a hit: top-dose activation, most hits filed as activators; 320,000 compounds, 2.4% hits; note: % of control where 0% means no effect; nearly all actives have a fitted effect of over 60% in size
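Cells: Huh7 expressing luciferase under the NPC1 promoter, 1500/well. Seeded 2 h, compound added, incubated 24 h at 37 °C. Luciferase reagent, 10 min ambient, then luminescence.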
Rab9 promoter act: Rab9 promoter activation; 320,000 compounds, 2.8% hits; Potency, µM (doses to about 9.22 µM), for inactives: at the highest dose activation, negative = inhibition, actives largely listed as activators; Huh7 Rab9 promoter-luciferase reporter, luminescence, 24 h; note: % of control where 0% means no effect; nearly all actives have a fitted effect of over 60% in size
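Steps: seed 1500 Huh7 Rab9-luc cells per well, rest 2 h at 37 °C; add compound in DMSO; incubate 24 h; add luciferase reagent, 10 min ambient; read luminescence.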
ELG1 repair inh: ELG1-dependent DNA repair inhibition | HEK293T ELG1-luciferase reporter, luminescence, 16 h; DNA damage induced by 5-fluorouridine | Potency, µM (top dose mostly 46.1 µM), for the others: at the highest dose activity change, negative = inhibition, actives largely listed as inhibitors | AID 504467 | 330,000 compounds, 2.3% hits; note: % is set by controls: 0 for no effect and ±100 for the full control effect; nearly all actives have a fitted effect of over 55% in size
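DMSO vehicle served as the neutral condition. Each well held 2,000 cells given 5-fluorouridine plus compound; after 16 hr at 37 °C/5% CO2, ONE-Glo was added and luciferase measured 30 min later.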
ELG1 genotoxic: induces genotoxicity in HEK293T cells with luciferase-tagged ELG1. HEK293T ELG1-luciferase reporter, luminescence, 16 h. Potency, µM (doses to about 46 µM), for the others: at the highest dose activity change, positive = activation, actives largely listed as activators. 330,000 compounds, 1.3% hits; note: % of control where 0% means no effect; nearly all actives have a fitted effect of over 60% in size
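After overnight (16 hr) compound treatment at 37 °C, ELG1-luciferase HEK293T cells were lysed with ONE-Glo; luminescence quantified 30 min later at room temperature.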
FLuc modulator: inhibits or activates purified firefly luciferase, miR-21 counter-screen | P08659 | purified FLuc, Km substrates, luminescence inhibition | Potency, µM (top dose mostly 57.5 µM), without a hit: top-dose activity change, negative = inhibition, most hits filed as inhibitors | 360,000 compounds, 6.9% hits | AID 588342;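 note: plate controls were vehicle for no effect and reference inhibitor for full effect; nearly all actives have a fitted effect of over 55% in size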
Target sequence (P08659 whole entry, looked up): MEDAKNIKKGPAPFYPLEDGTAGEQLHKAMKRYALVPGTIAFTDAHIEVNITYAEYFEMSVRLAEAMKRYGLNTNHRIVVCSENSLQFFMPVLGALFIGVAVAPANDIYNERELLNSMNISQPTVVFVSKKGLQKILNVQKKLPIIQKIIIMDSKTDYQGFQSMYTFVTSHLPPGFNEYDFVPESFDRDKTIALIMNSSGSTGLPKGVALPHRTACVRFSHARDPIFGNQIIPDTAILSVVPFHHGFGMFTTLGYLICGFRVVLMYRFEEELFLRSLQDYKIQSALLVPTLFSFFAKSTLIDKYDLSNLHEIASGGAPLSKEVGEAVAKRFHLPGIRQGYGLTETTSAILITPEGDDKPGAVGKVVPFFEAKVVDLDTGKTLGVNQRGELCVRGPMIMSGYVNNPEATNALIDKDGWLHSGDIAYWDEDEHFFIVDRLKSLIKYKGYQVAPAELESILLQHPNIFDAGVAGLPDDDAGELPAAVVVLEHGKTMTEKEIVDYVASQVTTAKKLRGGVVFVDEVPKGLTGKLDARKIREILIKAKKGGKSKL
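Purified P. pyralis luciferase, 10 nM final, with Km-level 10 uM D-luciferin and 10 uM ATP in 50 mM Tris acetate pH 7.5, 10 mM Mg acetate, 0.01% Tween-20, 0.05% BSA; 6-point qHTS titration about 60 µM downward; luminescence read.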
ELG1 FLuc counter: luciferase inhibition in cell-free luciferin readout for ELG1 hits; shares compounds with ELG1 repair inh; 350 compounds, 3% hits; cell-free firefly luciferase luminescence counter-screen, ViewLux; Potency, µM (series often up to 46.1 µM), inactives show at the highest dose activity change, negative = inhibition, actives largely listed as inhibitors; AID 624247; note: % is set by controls: 0 for no effect and ±100 for the full control effect
ELG1-Luc inh: human ELG1 repair inhibition, luciferase-tagged ELG1 confirmation; shares compounds with ELG1 repair inh; HEK293T ELG1-luciferase levels, luminescence; cells co-treated with 5-fluorouridine; Potency, µM (top dose mostly 46.1 µM), for the others: top-dose activity change, negative = inhibition, usual class: inhibitors; 670 compounds, 68% hits; AID 624248; note: % is set by controls: 0 for no effect and ±100 for the full control effect; nearly all actives have a fitted effect of over 55% in size
ELG1-Luc MMS: inhibits ELG1-dependent repair under MMS stimulation in HEK293T cells. shares compounds with ELG1 repair inh. HEK293T luciferase-tagged ELG1 level, MMS stimulated. Potency, µM (titrated, usually from 46.1 µM), without a hit: at the highest dose activity change, negative = inhibition, actives largely listed as inhibitors. 670 compounds, 53% hits. AID 624249; note: % is set by controls: 0 for no effect and ±100 for the full control effect; nearly all actives have a fitted effect of over 60% in size
ELG1 5FU viab: confirmation of ELG1 repair inhibitors: viability with 5FU; AID 624250; shares compounds with ELG1 repair inh; Potency, µM (doses to about 46.1 µM), inactives show at the top dose activity change, negative = viability loss, usual class: cytotoxic; cell viability with 5-FU, ELG1-dependent repair; 670 tested, under 10 active;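 note: ELG1-luc HEK293T cells cotreated with 5-fluorouridine at 10 µM final; viability measured 16 h after compound addition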
ELG1 MMS viab: confirmation of ELG1 repair inhibitors: viability with MMS. Potency, µM (top dose mostly 46.1 µM), for inactives: top-dose activity change, negative = viability loss, hits mostly cytotoxic. shares compounds with ELG1 repair inh. 670 compounds, 33% hits. Cell viability with MMS, ELG1-dependent DNA repair;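 note: ELG1-luc HEK293T cells co-treated with 10 µM MMS; viability read 16 h after compound addition; % is set by controls: 0 for no effect and ±100 for the full control effect; nearly all actives have a fitted effect of over 60% in size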
Cell viab unstim: affects unstimulated cell viability, ELG1 hit counter-screen. shares compounds with ELG1 repair inh. cell viability counter-screen, unstimulated, luminescence. Potency, µM (top dose mostly 45.9 µM), inactives show at the highest dose activity change, negative = loss of viability, hits mostly cytotoxic. 900 compounds, 8% hits;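 note: compound exposure lasted 16 hours before reading; % is set by controls: 0 for no effect and ±100 for the full control effect; nearly all actives have a fitted effect of over 55% in size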
FLuc enzyme: counter-screen for ELG1 repair inhibitors: firefly luciferase inhibition; 350 compounds, 10% hits; Potency, µM (doses to about 57.5 µM), for inactives: at the highest dose activity, negative = inhibition, hits mostly inhibitors; shares compounds with ELG1 repair inh; purified firefly luciferase, luminescence counter-screen; note: % is set by controls: 0 for no effect and ±100 for the full control effect
An asterisk follows results filed as active; ? = inconclusive; . = not tested or not shown. Rows were chosen to be rich in hits. Some 9.2% of all compounds tested hit in one or more screens of this group. Calls come from the whole dose curve; as a rule, active = well fitted curve in the direction sought with a large enough effect; inconclusive = small, poorly fitted or top-dose-only effect, or another doubt; inactive = no such curve, though single readings can be large; an effect the other way counts as inactive or inconclusive. Potency is the fitted concentration of half-maximal effect.

SMILES	SMN2 splice enh	NPC1 prom act	Rab9 promoter act	ELG1 repair inh	ELG1 genotoxic	FLuc modulator	ELG1 FLuc counter	ELG1-Luc inh	ELG1-Luc MMS	ELG1 5FU viab	ELG1 MMS viab	Cell viab unstim	FLuc enzyme
O=C1COc2ccc(C(=O)COc3ccc([N+](=O)[O-])cc3)cc2N1	.	0.2%	-2.5%	12.8%	1.3%	-1.5%	.	.	.	.	.	.	.
COc1ccc(C2CC(c3ccncc3)=NN2c2ccc(S(N)(=O)=O)cc2)cc1 (configuration not stated)	.	.	.	?	20.6µM*	.	.	.	.	.	.	?	.
O=c1c2ccccc2oc2ccc(-c3ccc4cc[nH]c4c3)cc12	.	.	.	?	?	.	93.5%	.	.	.	.	?	0.411µM*
O=C(O)CN1C(=O)/C(=C\c2cccc(OCc3ccc(F)cc3)c2)SC1=S	.	-0.5%	3.6%	0.0%	0.1%	?	.	.	.	.	.	.	.
O=C(CCN1C(=O)NC2(CCCC2)C1=O)Nc1ccc(-c2nc3ccccc3s2)cc1	.	0.891µM*	0.447µM*	?	?	.	120.1%	.	.	.	.	?	3.66µM*
CC1(C)Cc2c(c(N3CCOCC3)nc3sc(C(=O)N4CCCCC4)c(N)c23)CO1	5.2%	0.3%	0.2%	0.206µM*	3.5%	-2.7%	20.1%	0.445µM*	0.9%	?	-3.7%	-1.8%	-12.2%
CCOc1ccc(CNC(=O)C2CCCN(c3nc4c(C)cc(C)cc4s3)C2)cc1 (configuration not stated)	7.7%	.	.	.	.	-0.9%	.	.	.	.	.	.	.
CN(C(=O)CSc1ccc(S(=O)(=O)N2CCCCC2)cn1)c1ccccc1	.	-7.6%	-4.3%	-3.1%	1.1%	1.6%	.	.	.	.	.	.	.
CCOC(=O)c1ccccc1NC(=O)CSc1ccc(-c2cccs2)nn1	.	.	.	.	.	-3.7%	.	.	.	.	.	.	.
